“And” between values parts separate entries of the source, which are not always exact repeats. Equal values may be shown once.
Biological target: C-X-C chemokine receptor type 6 (Homo sapiens) (UniProt O00574)
Assay: APJ beta-arrestin recruitment blockade alongside CXCR6 – cell-based, DiscoveRx, panel, CHO-K1, counter-screen for CXCR6 antagonist project, SAR follow-up (AID 651598)
Details: CHO-K1 PathHunter beta-arrestin luminescence, antagonist mode; run 6, at 80 µM (top of the series)

Chain of C-X-C chemokine receptor type 6 (Homo sapiens) (O00574 whole entry, looked up): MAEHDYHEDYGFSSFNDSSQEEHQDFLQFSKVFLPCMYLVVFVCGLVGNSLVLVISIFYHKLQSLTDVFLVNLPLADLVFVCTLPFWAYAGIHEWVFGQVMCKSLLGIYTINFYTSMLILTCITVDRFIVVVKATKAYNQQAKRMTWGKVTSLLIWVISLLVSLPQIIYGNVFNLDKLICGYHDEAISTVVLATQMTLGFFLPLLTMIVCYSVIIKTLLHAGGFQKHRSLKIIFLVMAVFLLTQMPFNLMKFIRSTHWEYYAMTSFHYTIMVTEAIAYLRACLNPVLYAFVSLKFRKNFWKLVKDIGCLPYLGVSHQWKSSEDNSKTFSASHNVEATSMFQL

**Q.** For `COc1cc(C(=O)NC2CCN(CC(=O)Nc3ccccc3)CC2)cc(OC)c1OC`, which inhibition is on record?
**A.** Its inhibition is 20.7%.

**Q.** `COc1cc(C(=O)NC2CC3CCCC(C2)N3CC(=O)Nc2ccccc2)cc(OC)c1OC` (stereo not drawn) was tested. Which inhibition did it give?
**A.** The inhibition was 85.3% and 54.2% and 27.6%.

**Q.** With `COc1cc(C(=O)NC2CC3CCC(C2)N3CC(=O)Nc2ccccc2)cc(OC)c1OC` (stereo not drawn) as the compound, how does the inhibition read?
**A.** Its inhibition is 57.4% and -0.766%.

From PubChem BioAssay AID651598 (Sanford-Burnham Center for Chemical Genomics, 2012)
